Experimental data reported in PubChem BioAssay (NCATS).
“And” between values parts separate entries of the source, which are not always exact repeats. Equal entries are not always repeated. Results filed as inconclusive are left out. The source made the active and inactive calls. Calls follow the shape of the dose curve; as a rule, active = well fitted curve in the direction sought with a large enough effect; inconclusive = small, poorly fitted or top-dose-only effect, or another doubt; inactive = no such curve, though single readings can be large; an effect the other way counts as inactive or inconclusive.

How the values were obtained:
[1] = qHTS of pediatric cancer cell lines to identify multiple opportunities for drug repurposing: Confirmatory screen for BT-37 cells (AID 1347117); also: potency is read from the fitted curve at half-maximal effect;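 also: viability measured after 48 h of compound exposure; nearly all actives have a fitted effect of over 55% in size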
Outline: (§1)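 Cells (500-1,000/well) in growth media were settled 5 h at 37 degrees C, then given compounds for 48 h. Viability was read as CellTiter-Glo luminescence. Primary runs used MIPE at 11 points (0.78 nM-46 µM) and NPC at 8 points (0.59 nM-46 µM); follow-ups used 11 points.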

[2] = qHTS of pediatric cancer cell lines to identify multiple opportunities for drug repurposing: Confirmatory screen for TC32 cells (AID 1347118);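 also: cells exposed to compound for 48 h before the read; nearly all actives have a fitted effect of over 65% in size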; also: potency is read from the fitted curve at half-maximal effect
Outline: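 qHTS, TC32, 48 h drug treatment, CellTiter-Glo luminescence as a proxy for metabolically active cells; primary top concentration 46 µM (MIPE 11-pt, NPC 8-pt); confirmatory 11-pt.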

[3] = qHTS of pediatric cancer cell lines to identify multiple opportunities for drug repurposing: Confirmatory screen for U-2 OS cells (AID 1347122); also: nearly all actives have a fitted effect of over 65% in size; also: potency is read from the fitted curve at half-maximal effect
Outline: as §1

[4] = qHTS of pediatric cancer cell lines to identify multiple opportunities for drug repurposing: Confirmatory screen for Rh41 cells (AID 1347123);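 also: 48 h compound exposure; nearly all actives have a fitted effect of over 60% in size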; also: potency is read from the fitted curve at half-maximal effect
Outline: as §1

[5] = qHTS of pediatric cancer cell lines to identify multiple opportunities for drug repurposing: Confirmatory screen for RD cells (AID 1347124);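 also: cells exposed to compound for 48 h before viability readout; nearly all actives have a fitted effect of over 65% in size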; also: potency is read from the fitted curve at half-maximal effect
Outline: as §1

[6] = qHTS of pediatric cancer cell lines to identify multiple opportunities for drug repurposing: Confirmatory screen for Rh18 cells (AID 1347125); also: nearly all actives have a fitted effect of over 55% in size; also: potency is read from the fitted curve at half-maximal effect
Outline: as §1

[7] = qHTS of pediatric cancer cell lines to identify multiple opportunities for drug repurposing: Confirmatory screen for Rh30 cells (AID 1347126); also: nearly all actives have a fitted effect of over 55% in size; also: potency is read from the fitted curve at half-maximal effect
Outline: as §1

[8] = qHTS of pediatric cancer cell lines to identify multiple opportunities for drug repurposing: Confirmatory screen for Saos-2 cells (AID 1347127); also: nearly all actives have a fitted effect of over 60% in size; also: potency is read from the fitted curve at half-maximal effect
Outline: as §1

[9] = qHTS of pediatric cancer cell lines to identify multiple opportunities for drug repurposing: Confirmatory screen for OHS-50 cells (AID 1347128);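 also: compound exposure lasted 48 h at 37 degrees C; nearly all actives have a fitted effect of over 55% in size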; also: potency is read from the fitted curve at half-maximal effect
Outline: as §1

[10] = qHTS of pediatric cancer cell lines to identify multiple opportunities for drug repurposing: Confirmatory screen for SK-N-SH cells (AID 1347129);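 also: cells exposed to compound for 48 h before viability read; nearly all actives have a fitted effect of over 60% in size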; also: potency is read from the fitted curve at half-maximal effect
Outline: as §1

[11] = test system: Zika virus NS2B-NS3 protease; assay: Primary screen GU AMC qHTS for Zika virus inhibitors (AID 1347154); also: nearly all actives have a fitted effect of over 70% in size; also: potency is read from the fitted curve at half-maximal effect
Outline: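 Unlinked Zika NS2B hydrophilic domain/NS3 protease domain noncovalent complex (25 nM final) in 10 mM Tris-HCl pH 8.0, 0.01% Tween 20, with AMC peptide substrate. Fluorescence (ex 340, em 450 nm) change over 15 min, room temperature; percent inhibition fitted to 4-parameter Hill equation.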

[12] = qHTS of pediatric cancer cell lines to identify multiple opportunities for drug repurposing: Confirmatory screen for MG 63 (6-TG R) cells (AID 1347119); also: nearly all actives have a fitted effect of over 55% in size; also: potency is read from the fitted curve at half-maximal effect
Outline: as §1

[13] = qHTS of pediatric cancer cell lines to identify multiple opportunities for drug repurposing: Confirmatory screen for control Hh wild type fibroblast cells (AID 1347121); also: nearly all actives have a fitted effect of over 70% in size
Outline: as §1

Furin (Homo sapiens) = Furin (Homo sapiens) (UniProt P09958); assay: Furin counterscreen qHTS for Zika virus inhibitors (AID 1347149); also: nearly all actives have a fitted effect of over 70% in size; also: potency is read from the fitted curve at half-maximal effect
Outline: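 Counterscreen measures cleavage of 2 microM BOC-RVRR-AMC, below its ~15 microM Km, by 5 nM full-length human furin at pH 7.0 after a 15-min compound preincubation. Inhibition derives from the 15-min fluorescence increase at 37C.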

[14] = test system: Zika virus NS2B-NS3 protease (linked construct); assay: Confirmatory screen NINDS AMC qHTS for Zika virus inhibitors (AID 1347152); also: nearly all actives have a fitted effect of over 70% in size; also: potency is read from the fitted curve at half-maximal effect
Outline: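 IC50s from 4-parameter Hill fits of percent inhibition, based on AMC fluorescence gain (340/450 nm) over 15 min with 10 microM Bz-Nle-KRR-AMC. Enzyme: 1 nM linked NS2B-NS3 in Tris-HCl pH 8.0; 15-min compound preincubation.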

[15] = test system: Zika virus NS2B-NS3 protease (unlinked complex); assay: Confirmatory screen GU AMC qHTS for Zika virus inhibitors (AID 1347153); also: nearly all actives have a fitted effect of over 70% in size
Outline: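 Fluorescence change (ex 340/em 450 nm) over 15 min, ~20% substrate conversion, normalized to no-inhibitor and no-enzyme controls, then Hill-fitted. Unlinked protease at 25 nM; AMC peptide 10 µM.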

[16] = Confirmatory screen GU Rhodamine qHTS for Zika virus inhibitors qHTS (AID 1347157)
Outline: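 Unlinked NS2B/NS3, 25 nM; Rhod110 peptide, 1.5 microM; compounds, up to 114 microM. Reaction run 15 min at RT in 10 mM Tris-HCl pH 8.0, 0.01% Tween 20; kinetic fluorescence change fitted with a 4-parameter Hill model.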

[17] = ZIKV-mCherry secondary qHTS for Zika virus inhibitors (AID 1347158); also: top concentration of the series differs between compounds
Outline: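 Compounds were tested in Vero monkey kidney cells infected with recombinant mCherry-expressing Zika virus at MOI 1 for 48-72 h at 37 °C. Fixed cells were nuclear-stained and imaged, and infection rate was taken as the fraction of mCherry-positive cells.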

[18] = biological target: N-terminal Xaa-Pro-Lys N-methyltransferase 1 (Homo sapiens) (UniProt Q9BV86); assay: qHTS Assay for Inhibitors of N-terminal methyltransferase 1 (NTMT1): LOPAC validation of the NTMT1 SAHH-coupled ThioGlo3 Assay (AID 1347143); settings: recombinant NTMT1, SAHH-coupled ThioGlo3 fluorescence
Outline: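 In this qHTS pilot against the LOPAC set, 125nM NTMT1 met compounds tested at multiple concentrations, and fluorescence was normalized to background.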

[19] = test system: Zika virus NS2B-NS3 protease (unlinked); assay: Optimization of GU AMC qHTS for Zika virus inhibitors: Unlinked NS2B-NS3 protease assay (AID 1347151); settings: recombinant ZIKV NS2B-NS3 protease, fluorogenic AMC substrate; also: potency is read from the fitted curve at half-maximal effect; nearly all actives have a fitted effect of over 80% in size
Outline: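 Fluorescence gain (340/450 nm) over 15 min at room temperature, ~20% conversion, gave percent inhibition fitted to a 4-parameter Hill equation; enzyme was unlinked NS2B-NS3 (25 nM final), pH 8.0 Tris buffer.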

Measured: Potency

Chain of Furin (Homo sapiens) (P09958 whole entry, looked up): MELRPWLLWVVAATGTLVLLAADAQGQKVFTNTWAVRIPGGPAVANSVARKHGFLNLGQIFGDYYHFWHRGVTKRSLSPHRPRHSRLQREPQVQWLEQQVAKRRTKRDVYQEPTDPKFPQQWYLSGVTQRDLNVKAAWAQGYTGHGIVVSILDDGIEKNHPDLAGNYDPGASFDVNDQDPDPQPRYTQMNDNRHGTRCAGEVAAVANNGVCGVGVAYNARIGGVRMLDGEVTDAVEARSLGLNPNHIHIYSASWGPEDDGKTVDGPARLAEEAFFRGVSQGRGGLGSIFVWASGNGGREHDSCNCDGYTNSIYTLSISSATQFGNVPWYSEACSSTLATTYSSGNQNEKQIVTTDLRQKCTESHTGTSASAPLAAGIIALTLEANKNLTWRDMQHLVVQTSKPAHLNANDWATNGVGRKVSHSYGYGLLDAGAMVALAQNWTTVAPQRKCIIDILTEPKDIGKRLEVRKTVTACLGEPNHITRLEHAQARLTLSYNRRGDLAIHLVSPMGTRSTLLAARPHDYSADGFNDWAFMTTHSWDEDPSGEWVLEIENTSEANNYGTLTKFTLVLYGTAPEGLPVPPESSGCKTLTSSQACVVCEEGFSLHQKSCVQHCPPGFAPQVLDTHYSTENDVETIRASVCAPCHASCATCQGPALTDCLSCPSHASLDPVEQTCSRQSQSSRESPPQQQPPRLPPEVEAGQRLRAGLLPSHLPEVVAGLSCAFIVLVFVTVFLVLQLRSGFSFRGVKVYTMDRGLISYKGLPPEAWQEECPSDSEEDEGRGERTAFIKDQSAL
Chain of N-terminal Xaa-Pro-Lys N-methyltransferase 1 (Homo sapiens) (Q9BV86 whole entry, looked up): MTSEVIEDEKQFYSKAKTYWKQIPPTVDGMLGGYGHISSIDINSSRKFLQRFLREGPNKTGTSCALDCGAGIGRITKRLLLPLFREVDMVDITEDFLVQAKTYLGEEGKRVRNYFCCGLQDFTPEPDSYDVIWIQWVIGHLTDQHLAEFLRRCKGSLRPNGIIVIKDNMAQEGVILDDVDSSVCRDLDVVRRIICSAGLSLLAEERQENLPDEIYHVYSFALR

Cc1nc2cnc3ccc(C#Cc4cccnc4)cc3c2n1-c1ccc(C(C)(C)C#N)cc1
active: [1] 1.51 µM | [2] 0.676 µM | [3] 2.14 µM | [4] 0.851 µM | [5] 12 µM | [6] 1.91 µM | [7] 1.35 µM | [8] 5.37 µM | [9] 3.39 µM | [10] 2.15 µM
inactive: [11]

CN(C)CCCN=c1c2ccccc2n(C)c2[nH]c(=O)n(C)c(=O)c12
active: [1] 18.5 µM | [4] 23.3 µM
inactive: [12] | [13] | [3] | [8] | [10] | [11]

Cn1c2ccccc2c2c3c(c4c5ccccc5n(CCC#N)c4c21)CNC3=O
inactive: [13] | [6]
active: [1] 5.85 µM | [2] 4.14 µM | [3] 3.69 µM | [4] 29.3 µM | [8] 9.27 µM | [9] 11.7 µM | [10] 14.8 µM

CC[C@@H]1C(=O)N(C)c2cnc(Nc3ccc(C(=O)NC4CCC(N5CCN(CC6CC6)CC5)CC4)cc3OC)nc2N1C(C)C (stereo partly specified)
inactive: [1] | [12] | [13] | [3] | [4] | [5] | [6] | [7] | [8] | [10] | [11]

Nc1ccn([C@@H]2O[C@H](CO)[C@H](O)C2(F)F)c(=O)n1
inactive: [3] | [10] | [11]
active: [1] 0.0074 µM | [12] 2.33 µM | [4] 0.0522 µM | [6] 2.93 µM | [7] 5.85 µM

CN1CCN(c2cc(C(=O)Nc3ccc4c(c3)-c3c(c(C(N)=O)nn3-c3ccc(F)cc3)CC4)c(Cl)cn2)CC1
inactive: [11]
active: [1] 20.8 µM | [2] 20.8 µM | [4] 14.7 µM | [6] 26.1 µM | [7] 0.465 µM | [9] 23.3 µM | [10] 20.9 µM

Cc1cn2c(-c3cn[nH]c3)cnc2c(Nc2ccc(C(=O)N3CCNCC3)cc2F)n1
inactive: [13] | [3] | [5] | [11]
active: [1] 10.4 µM | [4] 5.85 µM | [7] 16.5 µM | [9] 16.5 µM | [10] 7.43 µM

CC(C)(C)OC(=O)Nc1ccc(-c2cc(C(=O)NCCCCCCC(=O)NO)no2)cc1
active: [3] 1.47 µM | [4] 1.85 µM | [5] 5.22 µM | [6] 4.65 µM | [7] 10.4 µM | [10] 2.35 µM
inactive: [13] | [11]

CC(C)c1ccccc1Cc1cc(C(=O)Nc2ccc(S(=O)(=O)c3ccccc3C(C)(C)C)cc2)c(O)c(O)c1O
inactive: Furin (Homo sapiens) | [14] | [15]
active: [11] 17.1 µM

CCOC(=O)C1=C(C)NC2=C(C(=O)CC(C)(C)C2)C1c1ccc(-c2ccccc2)cc1 (stereo unspecified)
active: Furin (Homo sapiens) 19.2 µM | [14] 17.1 µM

N#Cc1c(O)c2c(-c3ccc(-c4ccccc4O)cc3)csc2[nH]c1=O
inactive: Furin (Homo sapiens) | [17]
active: [14] 4.82 µM and 8.79 µM | [15] 9.61 µM | [11] 8.57 µM | [16] 2.21 µM

Nc1nc(NCCNc2ncc(-n3ccnc3)c(-c3ccc(Cl)cc3Cl)n2)ccc1[N+](=O)[O-]
inactive: [11]

CN[C@H]1CCc2cc(OC)c(OC)c(OC)c2-c2ccc(OC)c(=O)cc21
active: [3] 0.208 µM | [5] 0.104 µM
inactive: [13] | [6] | [7] | [11]

O=c1c2ccccc2nc2n1CCc1c-2[nH]c2ccccc12
active: [18] 56.2 µM | Furin (Homo sapiens) 42.9 µM | [19] 26.7 µM | [14] 24.1 µM

CC(C)C[C@H](NC(=O)CNC(=O)c1cc(Cl)ccc1Cl)B(O)O
inactive: [2] | [11]
active: [3] 0.928 µM | [4] 0.165 µM | [5] 0.465 µM | [6] 0.369 µM | [10] 0.418 µM

CC(C)(C)c1cc(C(C)(C)C)c(NC(=O)c2c[nH]c3ccccc3c2=O)cc1O
active: [12] 20.8 µM | [5] 29.3 µM | [8] 16.5 µM
inactive: [7]

CCc1c2c(nc3ccc(O)cc13)-c1cc3c(c(=O)n1C2)COC(=O)[C@]3(O)CC
active: [3] 3.69 µM | [4] 0.261 µM | [7] 1.47 µM | [10] 3.32 µM
inactive: [13] | [8] | [9] | [11]

COc1cccc(-c2ccc(NC(=O)C3=C(C(=O)O)CCC3)c(F)c2)c1
inactive: [13] | [6] | [9] | [10] | [11]
active: [2] 18.5 µM | [3] 14.7 µM | [5] 1.17 µM | [7] 7.37 µM

C=C1C(=CC=C2CCC[C@]3(C)[C@@H]([C@H](C)C=C[C@H](C)C(C)C)CC[C@@H]23)C[C@@H](O)C[C@@H]1O
inactive: [13] | [6] | [8] | [10] | [11]
active: [2] 23.3 µM | [12] 2.93 µM

CC=C1NC(=O)[C@H]2CSSCCC=C[C@H](CC(=O)N[C@H](C(C)C)C(=O)N2)OC(=O)[C@H](C(C)C)NC1=O
active: [2] 14.7 µM
inactive: [13] | [3] | [4] | [6] | [7] | [9] | [10] | [11]

O=C(O)C1(Cc2cccc(Nc3nccs3)n2)CCC(Oc2cccc(Cl)c2F)CC1 (stereo unspecified)
inactive: Furin (Homo sapiens)
active: [16] 6.98 µM

Cc1cc(Nc2cc(N3CCN(C)CC3)nc(C=Cc3ccccc3)n2)n[nH]1
inactive: [11]

Cc1cc(CN2CCN(c3c(Br)cnc4nc(-c5ccc(N6CCN(C)CC6)cc5)[nH]c34)CC2)no1
active: Furin (Homo sapiens) 24.1 µM | [14] 34.1 µM | [11] 24.1 µM
inactive: [17]
